In PubChem BioAssay (NCI):
Compounds without any hit were thinned out: in the full panel of roughly 83,000, 20% have a hit.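 In brief: 96-well plates, 48 h treatment, single concentration, percent growth endpoint.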 The source made the active and inactive calls. The calls were made as follows: active = growth percent below 10; inactive = the rest.

Assays:
Experiment in all cases: NCI-60 one-dose screen, 48 h (100 = growth as untreated, 0 = no growth, -100 = all killed)
Details in all cases: 10 µM unless noted
DU-145 prostate = test system: DU-145 prostate
K-562 leukemia = test system: K-562 leukemia
MALME-3M melanoma = test system: MALME-3M melanoma
MDA-MB-231 breast = test system: MDA-MB-231 breast
RXF 393 renal = test system: RXF 393 renal
SF-268 CNS = test system: SF-268 CNS
SF-295 CNS = test system: SF-295 CNS
SF-539 CNS = test system: SF-539 CNS
UACC-257 melanoma = test system: UACC-257 melanoma
M14 melanoma = test system: M14 melanoma

Measured: growth

S=C(N/N=C/c1cc(Cl)cc(Cl)c1)NC12CC3CC(CC(C3)C1)C2
inactive: DU-145 prostate 77.4% | K-562 leukemia 79.5% | MALME-3M melanoma 54.6% | MDA-MB-231 breast 52.6% | RXF 393 renal 67.2% | SF-268 CNS 64.6% | SF-295 CNS 35.1% | SF-539 CNS 68.9% | UACC-257 melanoma 83% | M14 melanoma 89%

C/C(=N\Nc1ccc(Cl)cn1)c1ccc2ccccc2n1
inactive: DU-145 prostate 19.9% | MALME-3M melanoma 10.6% | MDA-MB-231 breast 31.5% | RXF 393 renal 30.5% | SF-268 CNS 10.3%
active: K-562 leukemia 5.97% | SF-295 CNS 2.94% | SF-539 CNS 3.44% | UACC-257 melanoma -19.9% | M14 melanoma 0.159%

O=c1c(N=Nc2nccs2)c(-c2ccccc2)[nH]n1-c1nc(-c2ccccc2)cs1
inactive: DU-145 prostate 43.8% | K-562 leukemia 32.4% | MALME-3M melanoma 72% | MDA-MB-231 breast 53.1% | RXF 393 renal 65.2% | SF-268 CNS 32.3% | SF-295 CNS 25% | SF-539 CNS 39.7% | UACC-257 melanoma 39.6% | M14 melanoma 28.3%
